Assay results reported in PubChem BioAssay (EPA / NIEHS).
The source made the active and inactive calls. How the source made its calls: active means hit-call score of the fitted dose curve at least 0.9, where 1 is the maximum; inactive means score below 0.9.

Tests used:
[1] = APR_HepG2_CellCycleArrest_24hr: Apredica 24-hour HepG2 Assay for Cell Cycle Arrest (AID 2282905); conditions: imaging, actives raise or lower the signal;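 further: cell cycle arrest scored as ratio of 2N to 4N nuclear DNA content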
In short: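 After 24 h exposure at 0.39–200 uM in 0.5% DMSO, fixed cells received Hoechst 33342 staining. Imaging quantified per-nucleus DNA content; gain or loss fitted against DMSO controls.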

[2] = APR_HepG2_NuclearSize_24hr: Apredica 24-hour HepG2 Assay for Nuclear Size (AID 2282907); conditions: high-content imaging, actives raise or lower the signal
In short: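 Nuclear size from Hoechst 33342-stained, formaldehyde-fixed HepG2 nuclei imaged by high-content microscopy, after 24 h dosing at ten concentrations from 0.39 to 200 uM in 0.5% DMSO; gain or loss relative to DMSO baseline.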

[3] = APR_HepG2_CellLoss_24hr: Apredica 24-hour HepG2 Assay for Cell Loss (AID 2282908); conditions: high-content imaging;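 on AC50: fit in both directions so a hit may be cell loss or gain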
In short: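 Nuclei stained with Hoechst 33342 after formaldehyde fixation (3.7%) were imaged at 20x to count cells. Exposure lasted 24 hr, at ten concentrations from 0.39 to 200 uM in duplicate, with 0.5% v/v DMSO. Fit bidirectional, relative to DMSO.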

[4] = APR_HepG2_MicrotubuleCSK_24hr: Apredica 24-hour HepG2 Assay for Microtubule CSK Stabilty (AID 2282909); conditions: HepG2 microtubule cytoskeleton imaging, actives raise or lower the signal
In short: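 Fixed HepG2 cells were stained for alpha-tubulin and imaged after 24 hr exposure to ten concentrations spanning 0.39–200 uM in 0.5% DMSO. Signal change was fitted in both directions relative to DMSO; taxol was the positive control.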

[5] = APR_HepG2_MitoticArrest_24hr: Apredica 24-hour HepG2 Assay for Mitotic Arrest (AID 2282910); conditions: high-content imaging, actives raise or lower the signal
In short: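 Treatment lasted 24 hr in the human HepG2 line at 0.39–200 uM, solvent held at 0.5% DMSO. Fixed cells were stained with Hoechst 33342 and anti-phospho-histone H3, imaged at 20x, and analysed by gain- or loss-of-signal fitting against DMSO.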

[6] = APR_HepG2_MitoMembPot_24hr: Apredica 24-hour HepG2 Assay for Mitochondrial Membrane Potential (AID 2282911); conditions: imaging, actives raise or lower the signal
In short: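 Human hepatoma HepG2 cultures received ten compound concentrations up to 200 uM for 24 hr. Membrane-potential dye signal, captured by automated fluorescence microscopy, was scored for gain or loss against DMSO controls.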

[7] = APR_HepG2_MitoMass_24hr: Apredica 24-hour HepG2 Assay for Mitochondrial Mass (AID 2282912); conditions: high-content imaging, actives raise or lower the signal
In short: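 Endpoint is MitoTracker Red CMXRos (250 nM, 30 min, pre-fixation) intensity from 20x high-content imaging, nuclei located by Hoechst. Human HepG2 cells received ten concentrations from 0.39 to 200 uM in 0.5% DMSO for 24 hr, duplicate wells. Bidirectional fit relative to DMSO.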

[8] = APR_HepG2_p53Act_24hr: Apredica 24-hour HepG2 Assay for p53 Activation (AID 2282913); conditions: high-content imaging, actives raise or lower the signal;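 further: p53 protein immunofluorescence averaged per cell in HepG2 with Hoechst nuclei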
In short: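 Automated fluorescence imaging quantifies p53 immunostaining in HepG2 cells after a 24 hr exposure (0.39–200 uM, duplicate, 0.5% DMSO). Nuclei are located by Hoechst 33342 staining.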

[9] = APR_HepG2_CellCycleArrest_72hr: Apredica 72-hour HepG2 Assay for Cell Cycle Arrest (AID 2282914); conditions: high-content imaging, actives raise or lower the signal
In short: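 Cell cycle arrest in HepG2 was scored from nuclear DNA content after 72 hr compound treatment (0.39–200 uM). Activity, either gain or loss, was fitted against the DMSO baseline.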

[10] = APR_HepG2_CellLoss_72hr: Apredica 72-hour HepG2 Assay for Cell Loss (AID 2282915); conditions: high-content imaging
In short: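 HepG2 cells were exposed for 72 hr to compounds at 0.39–200 uM (ten concentrations, duplicate) in 0.5% v/v final DMSO. Nuclei were stained with Hoechst 33342 after 3.7% formaldehyde fixation, imaged at 20x, and counted; fits bidirectional versus DMSO.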

[11] = APR_HepG2_P-H2AX_72hr: Apredica 72-hour HepG2 Assay for H2AX Phosphorylation (AID 2282916); conditions: imaging, actives raise or lower the signal;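 further: phospho-histone H2A.x immunostain intensity per cell marking DNA damage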
In short: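 Phospho-histone H2A.x immunofluorescence, multiplexed with Hoechst and c-Jun, quantified by high-content imaging. Compounds applied to HepG2 for 72 h across ten concentrations (0.39–200 uM, 0.5% DMSO), in duplicate; DMSO baseline.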

[12] = APR_HepG2_MitoMembPot_72hr: Apredica 72-hour HepG2 Assay for Mitochondrial Membrane Potential (AID 2282917); conditions: imaging, actives raise or lower the signal
In short: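 HepG2 cells exposed 72 h to compounds at 0.39–200 uM (0.5% v/v DMSO, duplicates); MitoTracker Red CMXRos 250 nM loaded 30 min before 3.7% formaldehyde fixation, imaged by HCS fluorescence. Bidirectional fit versus DMSO.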

[13] = APR_HepG2_MitoticArrest_72hr: Apredica 72-hour HepG2 Assay for Mitotic Arrest (AID 2282918); conditions: high-content imaging, actives raise or lower the signal
In short: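 Mitotic arrest in HepG2 is scored from phospho-histone H3 staining after 72 hr dosing across 0.39–200 uM, with DMSO at 0.5% v/v. Nuclei are identified by Hoechst 33342 and fluorescence intensity is quantified per cell.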

[14] = APR_HepG2_MicrotubuleCSK_72hr: Apredica 72-hour HepG2 Assay for Microtubule CSK Stabilty (AID 2282919); conditions: HepG2 microtubule cytoskeleton, high-content imaging, actives raise or lower the signal
In short: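 Ten-point dosing (0.39–200 uM, 0.5% DMSO) of HepG2 for 72 hr, with taxol as the cytoskeletal positive control. The cells were formaldehyde-fixed and then stained with alpha-tubulin/Cy5 and Hoechst. Imaging at 20x used a −2 um Z offset for tubulin.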

[15] = APR_HepG2_P-H2AX_24hr: Apredica 24-hour HepG2 Assay for H2AX Phosphorylation (AID 2282920); conditions: high-content imaging, actives raise or lower the signal
In short: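 Signal comes from a FITC-labeled secondary detecting phospho-histone H2A.x in fixed HepG2 cells, quantified by automated imaging at 20x. Dosing ran 24 hr across 0.39–200 uM with 0.5% v/v DMSO.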

[16] = APR_HepG2_StressKinase_72hr: Apredica 72-hour HepG2 Assay for Stress Kinase (AID 2282921); conditions: HepG2 stress kinase (phospho-c-Jun) imaging, actives raise or lower the signal
In short: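 Stress kinase signal is phospho-c-Jun immunofluorescence (1:500 primary, Cy3 secondary) in fixed, permeabilized human HepG2 cells imaged at 20x. Exposure lasted 72 hr over ten concentrations from 0.39 to 200 uM, 0.5% DMSO, in duplicate. Bidirectional fit versus DMSO.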

[17] = APR_HepG2_StressKinase_24hr: Apredica 24-hour HepG2 Assay for Stress Kinase (AID 2282922); conditions: HepG2 stress kinase (phospho-c-Jun) imaging, actives raise or lower the signal
In short: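 After 24 hr compound treatment (up to 200 uM, final DMSO 0.5% v/v), HepG2 cells are fixed and multiplex-labeled; phospho-c-Jun intensity is captured by high-content fluorescence imaging and analyzed relative to DMSO.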

[18] = APR_HepG2_p53Act_72hr: Apredica 72-hour HepG2 Assay for p53 Activation (AID 2282923); conditions: high-content imaging, actives raise or lower the signal;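 further: average cellular p53 protein immunofluorescence intensity in HepG2 cells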
In short: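 After 72 h with compound (ten points, 0.39 to 200 uM, final DMSO 0.5% v/v), fixed HepG2 cells were labelled with sheep anti-p53 and Hoechst 33342 and imaged; gain or loss versus DMSO scored.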

[19] = APR_HepG2_MitoMass_72hr: Apredica 72-hour HepG2 Assay for Mitochondrial Mass (AID 2282924); conditions: high-content imaging, actives raise or lower the signal;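 further: MitoTracker Red CMXRos stain intensity per cell imaged as mitochondrial mass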
In short: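 Steps: treat HepG2 72 hr (0.39–200 uM, duplicate wells); load MitoTracker Red CMXRos, 250 nM, 30 min; fix with 3.7% formaldehyde, permeabilise with 0.5% Triton X-100; capture images, nuclei via Hoechst 33342; fit bidirectionally against DMSO.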

[20] = APR_HepG2_NuclearSize_72hr: Apredica 72-hour HepG2 Assay for Nuclear Size (AID 2282925); conditions: high-content imaging, actives raise or lower the signal
In short: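 Compounds (0.39–200 uM, final DMSO 0.5%) were applied to HepG2 for 72 hr. Cells were then formaldehyde-fixed, permeabilized and labelled with Hoechst 33342. Nuclear diameter was quantified from six images per well.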

Measured: AC50

COc1ccc(OC(F)(F)F)cc1CN[C@H]1CCCN[C@H]1c1ccccc1
inactive: [4] | [6] | [9] | [14] | [17] | [20]
active: [1] 29.2 µM | [2] 33.4 µM | [3] 45.8 µM | [5] 39.5 µM | [7] 66.7 µM | [8] 24.9 µM | [10] 27.5 µM | [11] 28.3 µM | [12] 55.9 µM | [13] 17.7 µM | [15] 32.6 µM | [16] 28.8 µM | [18] 24.3 µM | [19] 62.3 µM

O=[Si]=O
active: [10] 61.4 µM
not listed: [20]
inactive: all other assays above

NCCOCCOCCN
active: [1] 0.998 µM | [3] 92.3 µM | [4] 170 µM | [5] 14.3 µM | [6] 107 µM | [7] 45.3 µM | [8] 83.7 µM | [9] 18.6 µM | [10] 16.6 µM | [11] 6.09 µM | [13] 15.8 µM | [14] 96.6 µM | [15] 76.5 µM | [17] 100 µM | [18] 7.09 µM | [19] 84.5 µM
inactive: [2] | [12] | [16]

COC(=O)[C@H]1[C@H]2C[C@@H]3c4[nH]c5cc(OC)ccc5c4CCN3C[C@H]2C[C@@H](OC(=O)c2cc(OC)c(OC)c(OC)c2)[C@@H]1OC
inactive: [2] | [9] | [16]
active: [1] 79 µM | [3] 37.6 µM | [4] 44.3 µM | [5] 31.1 µM | [6] 90.2 µM | [7] 41.2 µM | [8] 40.3 µM | [10] 19.5 µM | [11] 23.9 µM | [12] 48 µM | [13] 16.3 µM | [14] 39.4 µM | [15] 30.1 µM | [18] 24.6 µM | [19] 28.8 µM

CCCCC(CC)COC(=O)CCCCCCCC(=O)OCC(CC)CCCC (stereo not given)
inactive: all assays above

CC(=O)S[C@H](C(=O)N[C@H]1Cc2ccccc2[C@H]2CCC[C@@H](C(=O)O)N2C1=O)C(C)C
not listed: [17]
inactive: all other assays above
